{"source": "PubChem BioAssay (NCATS)", "note": "Inconclusive results are not listed. Entries that show only a call come without a potency. The source made the active and inactive calls. Calls follow the shape of the dose curve; as a rule, active = well fitted curve in the direction sought with a large enough effect; inconclusive = small, poorly fitted or top-dose-only effect, or another doubt; inactive = no such curve, though single readings can be large; an effect the other way counts as inactive or inconclusive."}
{"target": "Cytochrome P450 3A4 (Homo sapiens) (UniProt P08684)", "sequence (P08684 whole entry, looked up)": "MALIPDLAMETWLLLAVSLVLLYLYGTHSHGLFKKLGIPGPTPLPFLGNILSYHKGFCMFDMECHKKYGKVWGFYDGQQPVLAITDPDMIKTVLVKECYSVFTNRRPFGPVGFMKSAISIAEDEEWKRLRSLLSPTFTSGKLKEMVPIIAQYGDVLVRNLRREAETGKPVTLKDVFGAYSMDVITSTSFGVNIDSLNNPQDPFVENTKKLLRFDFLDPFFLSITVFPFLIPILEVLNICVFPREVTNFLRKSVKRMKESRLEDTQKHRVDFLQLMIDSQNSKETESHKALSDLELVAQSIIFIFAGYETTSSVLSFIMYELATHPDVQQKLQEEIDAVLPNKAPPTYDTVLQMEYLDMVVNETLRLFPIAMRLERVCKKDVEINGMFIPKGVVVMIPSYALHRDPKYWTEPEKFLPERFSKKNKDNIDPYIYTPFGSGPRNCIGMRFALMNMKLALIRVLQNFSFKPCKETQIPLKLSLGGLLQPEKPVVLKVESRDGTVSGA", "assay": "qHTS Assay for Activators of Cytochrome P450 3A4 (AID 885); also: nearly all actives have a fitted effect of over 65% in size; also: potency is read from the fitted curve at half-maximal effect", "conditions": "recombinant CYP3A4, Luciferin-PPXE luminescence, 60 min; series mostly up to 57.1 µM", "outline": "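20nM CYP3A4 + 25uM Luciferin-PPXE (=KM), 200mM KPO4; cpd 10 min RT; NADPH regen, 60 min RT; stop w/ detection buffer, 20 min; luminescence. Normalized to 57 uM ketoconazole.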"}
{"smiles": "CCCn1c(-c2ccc(F)cc2)nc2c(NCCN3CCOCC3)nc(C)nc21", "Potency": "inactive"}
{"smiles": "CCCn1c(-c2ccc(F)cc2)nc2c(NCCN3CCSCC3)nc(C)nc21", "Potency": "inactive"}
{"smiles": "CCCCNc1nc(C)nc2c1nc(-c1ccccc1)n2CCN1CCCCC1", "Potency": "inactive"}
{"smiles": "Cc1nc(Nc2ccccc2)c2nc(-c3ccccc3)n(CCN3CCOCC3)c2n1", "Potency": "inactive"}
{"smiles": "Cc1nc(NCc2ccccc2)c2nc(-c3ccccc3)n(CC(C)(C)CN(C)C)c2n1", "Potency": "inactive"}
{"smiles": "CCCCNc1nc(C)nc2c1nc(-c1ccccc1)n2CCN1CCCC1", "Potency": "inactive"}
{"smiles": "Cc1nc(NC2CCCCC2)c2nc(-c3ccccc3)n(C(C)CN(C)C)c2n1", "note": "(stereo not drawn)", "Potency": "inactive"}
{"smiles": "CCCn1c(-c2ccc(F)cc2)nc2c(NC(C)CCCN(CC)CC)nc(C)nc21", "note": "(stereo not drawn)", "Potency": "inactive"}
{"smiles": "CCCn1c(-c2ccc(F)cc2)nc2c(N3CCN(CCC(=O)OCC)CC3)nc(C)nc21", "Potency": "inactive"}
{"smiles": "Cc1nc(NCc2ccccc2)c2nc(-c3ccccc3)n(CCCN3CCOCC3)c2n1", "Potency": "inactive"}
{"smiles": "CCN(CC)CCCC(C)n1c(-c2ccccc2)nc2c(N(CCOC)CCOC)nc(C)nc21", "note": "(stereo not drawn)", "Potency": "inactive"}
{"smiles": "COCCNc1nc(C)nc2c1nc(-c1ccccc1)n2C1CCN(Cc2ccccc2)C1", "note": "(stereo not drawn)", "Potency": "inactive"}
{"smiles": "CCCn1c(-c2ccc(F)cc2)nc2c(NCC(C)(C)CN(C)C)nc(C)nc21", "Potency": "inactive"}
{"smiles": "CCN(CC)CCCC(C)n1c(-c2ccccc2)nc2c(NC3CCCCC3)nc(C)nc21", "note": "(stereo not drawn)", "Potency": "inactive"}
{"smiles": "Cc1nc(NCc2ccccc2)c2nc(-c3ccccc3)n(C(C)CN(C)C)c2n1", "note": "(stereo not drawn)", "Potency": "inactive"}
{"smiles": "CCN1CCCC1Cn1c(-c2ccccc2)nc2c(N(CCOC)CCOC)nc(C)nc21", "note": "(stereo not drawn)", "Potency": "inactive"}
{"smiles": "COCCN(CCOC)c1nc(C)nc2c1nc(-c1ccccc1)n2CCN1CCOCC1", "Potency": "inactive"}
{"smiles": "Cc1nc(NCc2ccccc2)c2nc(-c3ccccc3)n(CCCN(C)C)c2n1", "Potency": "inactive"}
{"smiles": "CCN1CCCC1Cn1c(-c2ccccc2)nc2c(NC3CCCCC3)nc(C)nc21", "note": "(stereo not drawn)", "Potency": "inactive"}
{"smiles": "Cc1nc(NC2CCCCC2)c2nc(-c3ccccc3)n(CCCN3CCCCC3C)c2n1", "note": "(stereo not drawn)", "Potency": "inactive"}
{"smiles": "CCCCNc1nc(C)nc2c1nc(-c1ccccc1)n2CCCN1CCCCC1C", "note": "(stereo not drawn)", "Potency": "inactive"}
{"smiles": "CCCn1c(C)nc2c(N3CCCN(Cc4ccccc4)CC3)nc(C)nc21", "Potency": "inactive"}
{"smiles": "CCN1CCCC1Cn1c(-c2ccccc2)nc2c(NCc3ccccc3)nc(C)nc21", "note": "(stereo not drawn)", "Potency": "inactive"}
{"smiles": "CCCCNc1nc(C)nc2c1nc(-c1ccccc1)n2C1CCN(Cc2ccccc2)C1", "note": "(stereo not drawn)", "Potency": "inactive"}
{"smiles": "CCCn1c(C)nc2c(NCCN3CCCC3)nc(C)nc21", "Potency": "15.8 µM (active)"}
{"smiles": "Cc1nc(NCc2ccccc2)c2nc(-c3ccccc3)n(C3CCN(Cc4ccccc4)C3)c2n1", "note": "(stereo not drawn)", "Potency": "inactive"}
{"smiles": "Cc1nc(NC2CCCCC2)c2nc(-c3ccccc3)n(CCN3CCCCC3)c2n1", "Potency": "inactive"}
{"smiles": "COCCNc1nc(C)nc2c1nc(-c1ccccc1)n2CCN1CCCCC1", "Potency": "inactive"}
{"smiles": "Cc1nc(N2CCOCC2)c2nc(-c3ccccc3)n(CCN3CCCCC3)c2n1", "Potency": "inactive"}
{"smiles": "CCCn1c(-c2ccc(F)cc2)nc2c(NCCCCN(CC)CC)nc(C)nc21", "Potency": "inactive"}
{"smiles": "CCN(CC)CCCCn1c(-c2ccccc2)nc2c(NCc3ccccc3)nc(C)nc21", "Potency": "inactive"}
{"smiles": "CCCn1c(-c2ccc(F)cc2)nc2c(NCCCN3CCOCC3)nc(C)nc21", "Potency": "inactive"}
{"smiles": "COCCN(CCOC)c1nc(C)nc2c1nc(-c1ccccc1)n2CCCN1CCCCC1C", "note": "(stereo not drawn)", "Potency": "inactive"}
{"smiles": "CCCn1c(-c2ccc(F)cc2)nc2c(N3CCCN(Cc4ccccc4)CC3)nc(C)nc21", "Potency": "inactive"}
{"smiles": "CCN1CCCC1Cn1c(-c2ccccc2)nc2c(NCCOC)nc(C)nc21", "note": "(stereo not drawn)", "Potency": "inactive"}
{"smiles": "CCN(CC)CCCCn1c(-c2ccccc2)nc2c(N(CCOC)CCOC)nc(C)nc21", "Potency": "inactive"}
{"smiles": "Cc1nc(N2CCOCC2)c2nc(-c3ccccc3)n(CCCN3CCOCC3)c2n1", "Potency": "inactive"}
{"smiles": "Cc1nc(NCc2ccccc2)c2nc(-c3ccccc3)n(CCCN3CCCCC3C)c2n1", "note": "(stereo not drawn)", "Potency": "inactive"}
{"smiles": "CCCCNc1nc(C)nc2c1nc(-c1ccccc1)n2CC1CCCN1CC", "note": "(stereo not drawn)", "Potency": "inactive"}
{"target": "Calcium and integrin-binding protein 1 (Homo sapiens) (UniProt Q99828)", "sequence (Q99828 whole entry, looked up)": "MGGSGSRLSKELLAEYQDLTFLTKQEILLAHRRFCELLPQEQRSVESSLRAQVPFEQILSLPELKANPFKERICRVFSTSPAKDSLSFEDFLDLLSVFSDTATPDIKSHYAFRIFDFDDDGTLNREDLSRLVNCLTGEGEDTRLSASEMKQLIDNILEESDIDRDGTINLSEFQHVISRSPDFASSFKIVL", "assay": "Primary qHTS for Identification of Calcium Integrin Binding Protein 1 (CIB1) Competitor (AID 1508620);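 also: GST tagged CIB1 binding a fluorescein labelled alphaIIb integrin peptide tracer; top concentration of the series differs between compounds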", "conditions": "CIB1-GST / FITC-alphaIIb peptide fluorescence polarization; series mostly up to 114 µM", "outline": "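CIB1-GST (1 uM final) and compound incubated 15 min at room temperature before adding FITC-alphaIIb peptide tracer (100 nM final). Competition for binding read by fluorescence polarization (ex 480, em 540) after another 15 min at room temperature.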"}
{"smiles": "CCCn1c(-c2ccc(F)cc2)nc2c(NCCN3CCOCC3)nc(C)nc21", "Potency": "inactive"}
{"smiles": "CCCn1c(-c2ccc(F)cc2)nc2c(NCCN3CCSCC3)nc(C)nc21", "Potency": "inactive"}
{"smiles": "CCCCNc1nc(C)nc2c1nc(-c1ccccc1)n2CCN1CCCCC1", "Potency": "inactive"}
{"smiles": "Cc1nc(Nc2ccccc2)c2nc(-c3ccccc3)n(CCN3CCOCC3)c2n1", "Potency": "inactive"}
{"smiles": "Cc1nc(NCc2ccccc2)c2nc(-c3ccccc3)n(CC(C)(C)CN(C)C)c2n1", "Potency": "inactive"}
{"smiles": "CCCCNc1nc(C)nc2c1nc(-c1ccccc1)n2CCN1CCCC1", "Potency": "inactive"}
{"smiles": "Cc1nc(NC2CCCCC2)c2nc(-c3ccccc3)n(C(C)CN(C)C)c2n1", "note": "(stereo not drawn)", "Potency": "inactive"}
{"smiles": "CCCn1c(-c2ccc(F)cc2)nc2c(NC(C)CCCN(CC)CC)nc(C)nc21", "note": "(stereo not drawn)", "Potency": "inactive"}
{"smiles": "CCCn1c(-c2ccc(F)cc2)nc2c(N3CCN(CCC(=O)OCC)CC3)nc(C)nc21", "Potency": "inactive"}
{"smiles": "Cc1nc(NCc2ccccc2)c2nc(-c3ccccc3)n(CCCN3CCOCC3)c2n1", "Potency": "inactive"}
{"smiles": "CCN(CC)CCCC(C)n1c(-c2ccccc2)nc2c(N(CCOC)CCOC)nc(C)nc21", "note": "(stereo not drawn)", "Potency": "inactive"}
{"smiles": "COCCNc1nc(C)nc2c1nc(-c1ccccc1)n2C1CCN(Cc2ccccc2)C1", "note": "(stereo not drawn)", "Potency": "inactive"}
{"smiles": "CCCn1c(-c2ccc(F)cc2)nc2c(NCC(C)(C)CN(C)C)nc(C)nc21", "Potency": "inactive"}
{"smiles": "CCN(CC)CCCC(C)n1c(-c2ccccc2)nc2c(NC3CCCCC3)nc(C)nc21", "note": "(stereo not drawn)", "Potency": "inactive"}
{"smiles": "Cc1nc(NCc2ccccc2)c2nc(-c3ccccc3)n(C(C)CN(C)C)c2n1", "note": "(stereo not drawn)", "Potency": "inactive"}
{"smiles": "CCN1CCCC1Cn1c(-c2ccccc2)nc2c(N(CCOC)CCOC)nc(C)nc21", "note": "(stereo not drawn)", "Potency": "inactive"}
{"smiles": "COCCN(CCOC)c1nc(C)nc2c1nc(-c1ccccc1)n2CCN1CCOCC1", "Potency": "inactive"}
{"smiles": "Cc1nc(NCc2ccccc2)c2nc(-c3ccccc3)n(CCCN(C)C)c2n1", "Potency": "inactive"}
{"smiles": "CCN1CCCC1Cn1c(-c2ccccc2)nc2c(NC3CCCCC3)nc(C)nc21", "note": "(stereo not drawn)", "Potency": "inactive"}
{"smiles": "Cc1nc(NC2CCCCC2)c2nc(-c3ccccc3)n(CCCN3CCCCC3C)c2n1", "note": "(stereo not drawn)", "Potency": "inactive"}
{"smiles": "CCCCNc1nc(C)nc2c1nc(-c1ccccc1)n2CCCN1CCCCC1C", "note": "(stereo not drawn)", "Potency": "inactive"}
{"smiles": "CCCn1c(C)nc2c(N3CCCN(Cc4ccccc4)CC3)nc(C)nc21", "Potency": "inactive"}
{"smiles": "CCN1CCCC1Cn1c(-c2ccccc2)nc2c(NCc3ccccc3)nc(C)nc21", "note": "(stereo not drawn)", "Potency": "inactive"}
{"smiles": "CCCCNc1nc(C)nc2c1nc(-c1ccccc1)n2C1CCN(Cc2ccccc2)C1", "note": "(stereo not drawn)", "Potency": "inactive"}
{"smiles": "CCCn1c(C)nc2c(NCCN3CCCC3)nc(C)nc21", "Potency": "inactive"}
{"smiles": "Cc1nc(NCc2ccccc2)c2nc(-c3ccccc3)n(C3CCN(Cc4ccccc4)C3)c2n1", "note": "(stereo not drawn)", "Potency": "inactive"}
{"smiles": "Cc1nc(NC2CCCCC2)c2nc(-c3ccccc3)n(CCN3CCCCC3)c2n1", "Potency": "inactive"}
{"smiles": "COCCNc1nc(C)nc2c1nc(-c1ccccc1)n2CCN1CCCCC1", "Potency": "inactive"}
{"smiles": "Cc1nc(N2CCOCC2)c2nc(-c3ccccc3)n(CCN3CCCCC3)c2n1", "Potency": "inactive"}
{"smiles": "CCCn1c(-c2ccc(F)cc2)nc2c(NCCCCN(CC)CC)nc(C)nc21", "Potency": "inactive"}
{"smiles": "CCN(CC)CCCCn1c(-c2ccccc2)nc2c(NCc3ccccc3)nc(C)nc21", "Potency": "inactive"}
{"smiles": "CCCn1c(-c2ccc(F)cc2)nc2c(NCCCN3CCOCC3)nc(C)nc21", "Potency": "inactive"}
{"smiles": "COCCN(CCOC)c1nc(C)nc2c1nc(-c1ccccc1)n2CCCN1CCCCC1C", "note": "(stereo not drawn)", "Potency": "inactive"}
{"smiles": "CCCn1c(-c2ccc(F)cc2)nc2c(N3CCCN(Cc4ccccc4)CC3)nc(C)nc21", "Potency": "inactive"}
{"smiles": "CCN1CCCC1Cn1c(-c2ccccc2)nc2c(NCCOC)nc(C)nc21", "note": "(stereo not drawn)", "Potency": "inactive"}
{"smiles": "CCN(CC)CCCCn1c(-c2ccccc2)nc2c(N(CCOC)CCOC)nc(C)nc21", "Potency": "inactive"}
{"smiles": "Cc1nc(N2CCOCC2)c2nc(-c3ccccc3)n(CCCN3CCOCC3)c2n1", "Potency": "inactive"}
{"smiles": "Cc1nc(NCc2ccccc2)c2nc(-c3ccccc3)n(CCCN3CCCCC3C)c2n1", "note": "(stereo not drawn)", "Potency": "inactive"}
{"smiles": "CCCCNc1nc(C)nc2c1nc(-c1ccccc1)n2CC1CCCN1CC", "note": "(stereo not drawn)", "Potency": "inactive"}
